Compounds with a hit are over-represented: about 2.2% of the library has one in this group of screens.
PvdQ acylase: blocks Pseudomonas aeruginosa PvdQ acylase activity. hit rate 0.063% among 340,000. inhibition, % at 10 µM. purified PvdQ acylase, fluorescence plate reader; in the data active means inhibition above about 30%, passing the limit was not always enough; inconclusive means no clear call, values can overlap the other calls;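 further: 0% = vehicle neutral wells and 100% = reference inhibitor wells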
JMJD2C inh: inhibitors of human GASC-1 (JMJD2C) demethylase; hit rate 0.069% among 330,000; GST-JMJD2C(1-420) H3K9me3 demethylation, DELFIA europium; Q9H3R0; inhibition, % at 2.35 µM;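 active means more than half of a compound's replicate wells show inhibition beyond 50%, single wells judged on their own value; inconclusive means some, but no more than half, of replicates pass 50% inhibition; inactive means no replicate passes 50% inhibition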;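 further: signal counts dimethyl H3K9 product captured on neutravidin plate; 0% = median of DMSO wells and 100% = 0.3 times that DMSO median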
Target sequence (Q9H3R0 1-420 limits assumed): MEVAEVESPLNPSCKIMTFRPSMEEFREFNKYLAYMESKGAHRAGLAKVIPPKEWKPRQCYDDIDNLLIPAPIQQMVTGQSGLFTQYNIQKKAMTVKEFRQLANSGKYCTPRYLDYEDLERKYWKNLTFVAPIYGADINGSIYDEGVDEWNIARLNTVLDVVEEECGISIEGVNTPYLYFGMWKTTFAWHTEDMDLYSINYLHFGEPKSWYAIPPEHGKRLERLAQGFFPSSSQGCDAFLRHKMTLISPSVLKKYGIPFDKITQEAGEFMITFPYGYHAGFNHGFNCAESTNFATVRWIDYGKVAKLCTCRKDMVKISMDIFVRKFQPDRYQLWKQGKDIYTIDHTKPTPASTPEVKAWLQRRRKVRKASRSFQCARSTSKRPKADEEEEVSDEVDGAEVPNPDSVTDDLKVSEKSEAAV
SUMO Mot1 rescue: blocks SUMOylation pathway, rescuing yeast Mot1-301 growth; S. cerevisiae Mot1-301 growth rescue, ATP luminescence, 38.5C; percent above DMSO median, 100 means doubled; growth rescue, % at 18.8 µM; hit rate 1% among 320,000;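 active means every valid replicate shows activation above 250% relative to neutral control wells; inactive means the rest, any valid replicate at or below 250%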;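 further: OY570 slx delta 5 strain wells were the positive control but not used for scaling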
HDAC3 inhib: inhibitors of human histone deacetylase 3; O15379; recombinant HDAC3, fluorogenic peptide/trypsin coupled, fluorescence; inhibition, % at 8.3 µM; hit rate 0.15% among 320,000; in the data active means inhibition above about 26%, passing the limit was not always enough; inconclusive means no clear call, values can overlap the other calls
p-CIP stab down: compounds decreasing mouse p/CIP protein stability; F442A p/CIP-EGFP cells, EGFP fluorescence, 16 h; decrease of EGFP signal, % at 10 µM; hit rate 0.01% among 290,000; AID 1984;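 active means EGFP signal decrease of at least 30% at 10 µM or well 3 SD below plate mean, unless failing retest; inactive means the rest, including hits failing retest or dose response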
PHOSPHO1 block: blocks human PHOSPHO1 phosphatase activity | Q8TCT1 | recombinant PHOSPHO1, absorbance phosphatase assay | inhibition, % at 13.3 µM | hit rate 1.1% among 290,000; in the data active means inhibition above about 60%
Active calls of the source: *; ? = inconclusive; . = no result given.

SMILES	PvdQ acylase	JMJD2C inh	SUMO Mot1 rescue	HDAC3 inhib	p-CIP stab down	PHOSPHO1 block
CN(C)CCCNCCCNC(=O)/C(=N\O)c1ccccc1	-1	17	4	-2	2	4
COc1ccccc1OCC(=O)NNC(=O)c1ccc2c(=O)n3c(nc2c1)CCC3	-10	-2	1	1	-2	33
Cc1sc(NC(=O)c2sc3nc4c(C)cccc4cc3c2N)c(C#N)c1C	-11	0	-7	10	-6	12
O=C(CN(Cc1ccc(F)cc1)C(=O)CCC(=O)Nc1nccs1)NCc1ccc(F)cc1	-9	10	4	-5	-11	36
Cc1cc(Cl)ccc1C1=CC(=O)C[C@H](c2ccc(F)cc2)C1	-10	4	54	5	.	.
COc1ccc(CC(=O)NCc2nnc(SCC(=O)Nc3ccc(OC)cc3)n2C)cc1	-15	2	-5	3	-7	66*
Nc1cc(OC(=O)c2cccs2)nn1S(=O)(=O)c1ccccc1	-8	13	445	96*	1	-8
COc1ccccc1NC(=O)CC(=O)CSc1nnc(-c2ccc(C)cc2)n1C	-2	-20	-13	-1	0	88*
COc1ccc(C2c3[nH]c4ccccc4c3C[C@H]3C(=O)N(c4ccccc4C(=O)N4CCC[C@@H]4C(=O)O)C(=O)N23)cc1 (some centres undefined)	-8	-4	102	-1	.	.
CCn1c(-c2csc(-c3ccc(Cl)cc3)n2)n[nH]c1=S	-21	-6	.	9	3	83*
O=C(COc1ccc2c3c(c(=O)oc2c1)CCC3)NCc1cccnc1	-16	13	8	-5	-4	34
Cc1sc(NC(=O)c2ccc(Cl)s2)c(C(N)=O)c1C	1	79	23	-15	9	17
CC(C)NC(=S)N1CCN(C/C=C/c2ccccc2)CC1	-18	8	-14	-5	-12	-86
O=C(CSc1nc2ccccc2c(=O)[nH]1)Nc1ccc(N2CCOCC2)c(Cl)c1	-3	-25	6	-3	1	26
CCc1cc2c3c(c1)C1(C(=O)N3C(C)(C)CC2C)C(C#N)=C(N)N2C(=C1C#N)Nc1ccccc12 (centres undefined)	6	9	608*	-2	3	11
S=c1[nH]nc(-c2cccnc2)o1	-6	-11	-4	3	8	90*
CN1CCN(C(=O)CN(Cc2ccc(Cl)cc2)S(C)(=O)=O)CC1	-8	-6	16	-2	-21	-7
O=C(CSc1n[nH]c(-c2ccccc2)n1)NC(=O)NCc1ccco1	11	3	-11	0	-4	88*
O=C(O)c1ccc(Cl)c(S(=O)(=O)NC(Cc2ccccc2)C(=O)O)c1 (centres undefined)	-1	1	0	-3	-12	43
O=C(Nc1ccc(S(=O)(=O)N2CCOCC2)cc1)c1cccs1	-12	-2	-10	-4	-8	-31
COCCCNc1nc2c(c(=O)[nH]c(=O)n2C)n1CC(O)COc1ccccc1 (centres undefined)	3	2	199	-2	3	92*
O=S(=O)(c1cccc2nsnc12)N1CCN(C/C=C/c2ccccc2)CC1	-13	2	185	7	-1	-16
COc1ccc(-c2csc(NC(C)c3nc4cc(Cl)c(Cl)cc4n3CCCO)n2)cc1 (centres undefined)	-1	-39	-5	11	.	.
COc1ccc(CNC(=O)c2sc(=S)n(-c3ccc(OC)cc3)c2N)cc1	-4	3	71	9	-3	95*
CN1CSC2=C(C#N)C(c3cccc(OCc4ccccc4)c3)CC(=O)N2C1 (centres undefined)	-22	2	-19	7	1	20
SMILES	PvdQ acylase	JMJD2C inh	SUMO Mot1 rescue	HDAC3 inhib	p-CIP stab down	PHOSPHO1 block
Cc1ccc(S(=O)(=O)C(C#N)c2nc3ccccc3nc2N2CC(C)OC(C)C2)cc1C (centres undefined)	14	-4	58	9	-7	78*
CCOc1ccc(S(=O)(=O)NC(Cc2c[nH]c3ccccc23)C(=O)O)cc1 (centres undefined)	-5	-5	93	2	-2	18
CC[n+]1c(/C=C2\C=C(C)CC(C)(C)C2)sc2ccccc21	-15	1	7	14	-5	100*
CCOC(=O)c1ccc2c(c1)nc(SCC(=O)c1ccco1)n2CC	-8	8	-25	6	-7	79*
CS(=O)(=O)c1ccc(C(=O)OCC(=O)Nc2cccnc2Cl)cc1[N+](=O)[O-]	-8	-2	-6	1	.	.
CCN(CC)c1ccc(NC(=O)Nc2ccc(C(C)=O)cc2)cc1	14	-16	16	-2	0	85*
CCN(Cc1ccccc1)C(c1cc2cc(C)ccc2[nH]c1=O)c1nnnn1CCOC (centres undefined)	-14	2	-29	7	-13	74*
Cc1ccsc1/C=C/C1=Cc2c(sc(NC(=O)CSc3n[nH]c(N)n3)c2C#N)C(C)(C)C1	-6	-5	-3	0	-15	80*
Brc1ccc(OCc2ccccc2)c(CNCc2ccncc2)c1	0	6	262*	5	-11	-41
O=S(=O)(NCc1nc2ccccc2[nH]1)c1ccccc1	-6	-1	-18	1	-4	73*
Cc1ccc(OCC(=O)NCCCNC(=O)c2ccc(C)nc2)cc1	-15	1	3	3	-7	2
Cc1nccc(-c2cc(-c3ccc(Cl)cc3Cl)no2)n1	-12	-22	328*	5	-2	32
COc1ccc(N(CC(=O)O)S(=O)(=O)c2c(C)n[nH]c2C)cc1	-10	23	-18	0	0	28
Nc1ccccc1SSc1ccccc1N	-11	24	8	1	-2	-74
COc1ccccc1N1CCN(C(=O)c2sc3nc(C)nc(N4CCN(c5ccccn5)CC4)c3c2C)CC1	12	-2	-18	1	-4	-17
Cc1ccccc1/C=N/n1c(-c2ccccn2)n[nH]c1=S	7	9	-14	17	4	20
Cc1nc(NC(C)C(=O)O)c2nc(C)oc2n1 (centres undefined)	-7	-3	-2	4	5	62*
O=C(NCCO)c1ccc2nc(-c3ccco3)c(-c3ccco3)nc2c1	-3	-2	2	0	-4	74*
CCCCCCN1C=CC(=C/C=C(\C#N)C(=O)OCC)C=C1	14	-8	-3	-3	-801	-19
CC1CCN(C(=S)NCCc2ccccc2)CC1	-5	-5	13	5	-6	88*
FC(F)(F)c1cc(CCN2CCNC[C@H]2Cc2cccc3ccccc23)cc(C(F)(F)F)c1	-11	-10	-86	32*	.	.
COc1ccc(CCn2c(C)cc(C(=O)CSc3nnnn3-c3ccccc3)c2C)cc1	-9	1	0	6	-9	71*
COc1ccc(S(=O)(=O)N2CCC(N3CCN(c4ccccc4)CC3)CC2)cc1	.	2	-2	1	-13	46
O=c1c2ccccc2nc(N/N=C/c2c(O)ccc3ccccc23)n1O	7	14	42	12	12	66*
CCOCCCNS(=O)(=O)c1ccc(NC(=O)Cc2c(F)cccc2Cl)cc1	-13	-1	0	0	-7	35
O=C(NC(=S)N1CCOCC1)c1cn(-c2ccccc2)nc1-c1ccccc1	-5	6	12	1	.	.
